Molecules are shown by their SMILES. Where a name gives a salt, the structure may show the parent alone. Read-outs that look alike come from different tables or passages of the source. Among all 5,300 compounds or so, about 130 (2.5%) showed an effect of 50% or more. What follows is part of a selection rich in strong results, with near analogues and random picks from the rest.

This note sets out measurements from article PMC12670160, “A drug-repurposing screen of FDA- and EMA-approved drugs identifies two NF-κB inhibitors active against eumycetoma” (Journal of Antimicrobial Chemotherapy, 2025).

The experiment has as its system M. mycetomatis strain mm55. Particulars: 96 h, 2 µM.

Regarding `Oc1ccc2c3c1O[C@H]1c4oc5ccccc5c4C[C@@]4(O)[C@@H](C2)N(CC2CC2)CC[C@]314` [ONC0001439, naltriben], the “% viability” value (m. mycetomatis hyphae) came out at 49.95%.

In the case of `O=C(Nc1ccccc1F)N[C@H]1N=C(c2ccccc2)c2ccccc2NC1=O` [ONC0000966, rsv604], the “% viability” value (m. mycetomatis hyphae) worked out at 70.36%.

On to `C=CCN1CC[C@@]2(C)c3cc(O)ccc3C[C@H]1[C@H]2C` [ONC0000854, skf10047], for which the “% viability” value (m. mycetomatis hyphae) amounted to 56.88%.

Turning to `OCC(Br)(Br)Br` [ONC0003374, 222tribromoethanol], the “% viability” value (m. mycetomatis hyphae) was determined as 70.94%.

On to `CC(=O)NCCCOc1ccc(C(=O)N2CCC(N3C(=O)CCc4ccccc43)CC2)cc1` [ONC0002419, fuscoside], for which the “% viability” value (m. mycetomatis hyphae) is recorded as 92.96%.

Consider `Cc1ccc2c(c1)[C@]13CCCC[C@@H]1[C@H](C2)N(C)CC3` [ONC0001964, dimemorfan], for which the “% viability” value (m. mycetomatis hyphae) was found to be 96.79%.

As for `C[C@@H](N)C(=O)N[C@@H](CO)C(=O)N[C@H](C(=O)N[C@H](C(=O)N[C@H](C(=O)N[C@@H](CC(N)=O)C(=O)N[C@@H](Cc1ccc(O)cc1)C(=O)N[C@H](C(N)=O)[C@@H](C)O)[C@@H](C)O)[C@@H](C)O)[C@@H](C)O` [ONC0001968, dapta], the “% viability” value (primary screen, metabolic activity vs growth control, inhibitor) was found to be 96.08%.

Turning to `CC(=O)[C@H]1CC[C@H]2[C@@H]3CC[C@@H]4C[C@H](O)CC[C@]4(C)[C@H]3CC[C@]12C` [ONC0001671, allopregnanolone], the “% viability” value (m. mycetomatis hyphae) was 102.1%.

Regarding `CC(=O)O[C@H]1CC[C@@]2(C)C(=CCC3C2CC[C@]2(C)C(=O)CCC32)C1` (stereo partly shown) [ONC0003269, prasterone acetate], under “m. mycetomatis hyphae”, the “% viability” value stood at 44.2%.

Turning to `O=C1C=C2C=C[C@@H]3C[C@@]2(O1)[C@H]1CCCCN31` [ONC0004197, securinine], for the setting “m. mycetomatis hyphae”, the “% viability” value is listed as 79.41%.

For the compound `COc1ccc(C(=O)c2c(C)n(CCN3CCOCC3)c3ccccc23)cc1` [ONC0001936, pravadoline], the “% viability” value (m. mycetomatis hyphae) came out at 72.97%.

With `CN(C)CCNc1nc2cc(O)ccc2c2c1C(=O)c1ccccc1-2` [ONC0002255, tas103 dihydrochloride], the “% viability” value (m. mycetomatis hyphae) was found to be 114.4%.

`CC(=O)O[C@H]1CC[C@@]2(C)C(=CC(=O)[C@@H]3[C@@H]2CC[C@]2(C)C(=O)CC[C@@H]32)C1` [ONC0002730, 7oxodehydroepiandrosterone acetate]: the “% viability” value (m. mycetomatis hyphae) is listed as 95.04%.

Regarding `Cc1ncc(OC[C@@]2(c3cccc(F)c3)C[C@H]2C(=O)Nc2ccc(F)cn2)c(C)n1` [ONC0001232, lemborexant], under “m. mycetomatis hyphae”, the “% viability” value is listed as 126.3%.

As for `CN(C(=O)/C=C/c1ccoc1)[C@@H]1CC[C@@]2(O)[C@H]3Cc4ccc(O)c5c4[C@@]2(CCN3CC2CC2)[C@H]1O5` [ONC0001145, nalfurafine hydrochloride], the “% viability” value (m. mycetomatis hyphae) was 84.21%.

With `c1ccc(CC(c2ccccc2)N2CCCCC2)cc1` (stereo not shown) [ONC0000060, 112diphenylethylpiperidine], for the setting “m. mycetomatis hyphae”, the “% viability” value was determined as 45.07%.

Regarding `Clc1ccc(CO/N=C(\Cn2ccnc2)c2ccc(Cl)cc2Cl)c(Cl)c1` [Oxiconazole nitrate], the “% viability” value (m. mycetomatis hyphae) was 0.8852%.

`Ic1cncc(OC[C@@H]2CCN2)c1` [ONC0001838, 5iodoa85380]: the “% viability” value (m. mycetomatis hyphae) came to 120.9%.

For `Oc1ccc2c3c1O[C@H]1[C@@H](O)CC[C@@]4(O)[C@@H](C2)N(CC2CCC2)CC[C@]314` [ONC0002017, nalbuphinehcl], the “% viability” value (m. mycetomatis hyphae) was determined as 86.82%.

For `C[C@]12CC[C@H](O)C[C@@H]1CC[C@@H]1[C@H]2CC[C@]2(C)C(=O)CC[C@@H]12` [ONC0005247, epiandrosterone 3androsterone], for the setting “m. mycetomatis hyphae”, the “% viability” value amounted to 106.6%.

With `C=C(C)[C@@H]1[C@H]2OC(=O)[C@H]1[C@]1(O)C[C@H]3O[C@]34C(=O)O[C@H]2[C@]14C` [ONC0004797, picrotoxinin], under “m. mycetomatis hyphae”, the “% viability” value turned out to be 48.22%.

On to `O=C(C[S+]([O-])C(c1ccccc1)c1ccccc1)NO` (stereo not shown) [ONC0001184, adrafinil], for which the “% viability” value (m. mycetomatis hyphae) was determined as 106.5%.

As for `CC(C)(O)[C@H]1[C@@H]2OC(=O)[C@@H]1[C@]1(O)C[C@H]3O[C@]34C(=O)O[C@H]2[C@]14C` [ONC0002779, picrotin], the “% viability” value (m. mycetomatis hyphae) was 109.3%.

For `COC(=O)CC[C@@H]1N=C(c2ccccn2)c2cc(Br)ccc2-n2c(C)cnc21` [ONC0001123, remimazolam benzenesulfonate], the “% viability” value (m. mycetomatis hyphae) is 82.85%.

As for `Oc1ccc2c3c1O[C@H]1c4[nH]c5c(c4C[C@@]4(O)[C@@H](C2)N(CC2CC2)CC[C@]314)C[C@@]1(O)[C@H]2Cc3ccc(O)c4c3[C@@]1(CCN2CC1CC1)[C@H]5O4` [ONC0002653, norbinaltorphiminedihydrochloride], the “% viability” value (m. mycetomatis hyphae) was 66%.

As to `COc1ccsc1CNCC[C@@]1(c2ccccn2)CCOC2(CCCC2)C1` [ONC0001391, oliceridine hydrochloride], where the note is “m. mycetomatis hyphae”, the “% viability” value is 102.3%.

On to `O=C(O)Cc1cccnc1C(=O)O` [ONC0001551, homoquinolinicacid], for which the “% viability” value (m. mycetomatis hyphae) was determined as 85.08%.

On to `Cc1[nH]c2ccc(O)cc2c1CCN` [ONC0000021, 2methyl5hydroxytryptamine], for which the “% viability” value (m. mycetomatis hyphae) is on record as 80.31%.

On to `NC(=S)N/N=C/c1coc2ccccc2c1=O` [ONC0001578, fpa124], for which the “% viability” value (m. mycetomatis hyphae) was determined as 55.38%.

On to `Cc1ccccc1-n1c(CF)nc2ccc(N)cc2c1=O` [ONC0003405, afloqualone], for which the “% viability” value (m. mycetomatis hyphae) stood at 71.52%.

For the compound `COC(=O)/C=C/C(=O)N[C@@H]1CC[C@@]2(O)[C@H]3Cc4ccc(O)c5c4[C@@]2(CCN3CC2CC2)[C@H]1O5` [ONC0001459, betafunaltrexamine], the “% viability” value (m. mycetomatis hyphae) is given as 48.02%.

`OC1(c2ccc(Cl)cc2)c2ccccc2C2=NCCN21` (stereo not shown) [ONC0005297, mazindol]: the “% viability” value (m. mycetomatis hyphae) came out at 110.5%.

As to `COC(=O)C1=C(C)NC(C)=C(C(=O)OCCCN2CCC(c3ccccc3)(c3ccccc3)CC2)[C@@H]1c1cccc([N+](=O)[O-])c1` [ONC0000198, dexniguldipine], the “% viability” value (m. mycetomatis hyphae) turned out to be 76.6%.

For the compound `Cc1cccc(C)c1N=C1NCCCS1` [ONC0000628, xylazine], the “% viability” value (m. mycetomatis hyphae) worked out at 103.4%.

For `OCC(O)[C@H]1O[C@@H]2O[C@H](C(Cl)(Cl)Cl)O[C@@H]2[C@H]1O` (stereo partly shown) [ONC0004285, chloralose], the “% viability” value (m. mycetomatis hyphae) was 88.6%.

With `O=C1NC(=S)NC(=O)C1C(=O)Nc1ccccc1` [ONC0002959, merbarone], the “% viability” value (m. mycetomatis hyphae) was 104.2%.

Take `COc1cc2cc(c1Cl)N(C)C(=O)C[C@H](OC(=O)C(C)C)[C@]1(C)O[C@H]1[C@H](C)[C@@H]1C[C@@](O)(NC(=O)O1)[C@H](OC)/C=C/C=C(\C)C2` [ONC0000769, ansamitocin p3]: where the note is “m. mycetomatis hyphae”, the “% viability” value amounted to 44.45%.

Turning to `Oc1ccc2c3c1O[C@H]1c4[nH]c5ccccc5c4C[C@@]4(O)[C@@H](C2)N(CC2CC2)CC[C@]314` [ONC0001519, naltrindole], for the setting “m. mycetomatis hyphae”, the “% viability” value is listed as 93.26%.

For the compound `COc1ccc(C(=O)c2c(C)n(CCN3CCOCC3)c3cc(I)ccc23)cc1` [ONC0003455, am630 iodopravadoline], the “% viability” value (m. mycetomatis hyphae) was 49.32%.

In the case of `CC(C)CC(N)C1(c2ccc(Cl)cc2)CCC1` (stereo not shown) [ONC0002665, bts54505], the “% viability” value (m. mycetomatis hyphae) amounted to 62.54%.
